Test results taken from ChEMBL document CHEMBL3988442, “University of Dundee, Small-Polar-MMV Screening Library” (2021).
Screen size: about 48,000 compounds; about 13,000 (27%) showed an effect of 50% or more. Some of the results follow.

tested on: Wolbachia pipientis; test: Anti-Wolbachia Cell-Based Screen; type: functional; parameters: scale not given: in the data most compounds retested in dose-response had high values; details: 5 µM

SMILES	Percent Effect
COc1ccc(C2(C(=O)NCc3c(C)ncc4c3CCNC4)CC2)cc1	-10.04%
CC(C)(O)CCc1cccc(C(=O)NCCC2CCOC2)c1 (centres undefined)	-27.94%
CC(=O)N1CCN(CC2CCOc3ccccc3C2)CC1 (centres undefined)	-15.11%
Cc1cn2nc(N3CCCC3CC(C)(C)C)sc2n1 (centres undefined)	1.66%
COCCN(C)C(=O)Cn1cccc(OC)c1=O	-3.023%
COc1ccc2c(c1)OCC(Cc1ccc(C)nc1N)C2 (centres undefined)	95.38%
CCN(Cc1nonc1C)C(=O)c1ccc(Br)o1	1.066%
CN(C)CCOCc1cncc2c1CCN(C(=O)c1cscn1)C2	84.03%
Cc1cc(NC(C)C(=O)N2CCN(c3ncccn3)CC2)ccc1F (centres undefined)	-7.766%
CC(C)c1noc(C2CCCN2S(=O)(=O)N2CCCCCC2)n1 (centres undefined)	33.89%
Cc1ccnc(CC(C)N(C)c2cc(CCN)nc(C)n2)c1 (centres undefined)	-16.25%
O=C(Cc1cccnc1)N1C[C@@H]2CC[C@H](C1)N(Cc1ccccc1)C2=O	-0.7591%
CCc1nc(CN(C)C(=O)NC(C)c2cccc(NC(C)=O)c2)cs1 (centres undefined)	4.996%
Cc1cc(NC(=O)N(C)C2CCN(c3ccccc3F)C2=O)n(C)n1 (centres undefined)	-7.553%
Cc1ccc(CNC(C)(C)c2noc(C(C)(C)C)n2)o1	107.5%
Cc1cccc(-n2cc(C(=O)N3CCCC(n4ccnc4)C3)nn2)c1 (centres undefined)	7.382%
CCN(CC)c1ncc(Cl)c(C(=O)NC2CCC(O)CC2)n1 (centres undefined)	-11%
CC(C)C(C(=O)O)c1cccc(Cl)c1 (centres undefined)	-23.59%
O=C(NCC1(Sc2ccccc2)CC1)c1c[nH]nn1	96.18%
Cc1ccccc1CN(C)C(=O)CN1CCCC(Cn2cncn2)C1 (centres undefined)	113.1%
O=C(c1ccc[nH]1)N1CCCn2c(nnc2Cn2cccn2)C1	88.61%
Cn1cc(C2CN(C(=O)Cc3coc(-c4ccccc4)n3)CCO2)cn1 (centres undefined)	-11.89%
CCc1ccc(C2CCCCCN2C(=O)CNC(=O)C2CC2)o1 (centres undefined)	-5.222%
O=C(NCCCN1CCOCC1)c1ccc(-n2ccc3ccccc32)s1	91.37%
Cc1[nH]c2ccccc2c1-c1ccnc(NCCN2CCCCC2)n1	107.1%

SMILES	Percent Effect
Cc1nc(CNC(C)c2ccc(OCC(=O)NC3CC3)cc2)cs1 (centres undefined)	11.98%
COc1cccc2cc(CNCc3ccnc(N(C)C)c3)oc12	97.53%
CC(C)(C)NC(=O)N1CCN2C(=O)OCC2C1 (centres undefined)	-12.64%
CC(=O)N1CC(C)CN(Cc2ccon2)c2ccccc21 (centres undefined)	7.641%
Cc1nnc(CN2CCN(C)C3(CCC(=O)N(CCO)CC3)C2)s1 (centres undefined)	5.792%
NC(=O)CN(CC(=O)NCc1cccc(Cl)c1)C1CCCC1	3.155%
O=C(CC1CCc2ccccc21)NCCSc1cnn[nH]1 (centres undefined)	-1.678%
Cc1ccsc1CNC(=O)CSc1nnc[nH]1	-7.3%
Cc1ccc(-c2ccc(C(=O)NCCS(N)(=O)=O)c(F)c2)cc1	17.06%
O=C(NCCN1CCCC(CO)C1)c1ccc2scnc2c1 (centres undefined)	-0.5362%
Cn1c(CS(=O)(=O)c2ccc(Cl)cc2)cc(=O)n(C)c1=O	2.461%
O=C(c1cscn1)N1C[C@@H]2C[C@@H](c3nnc(C4CC4)o3)O[C@@H]2C1	-5.593%
Cc1nc(C)c(Cc2nc(C3CC3)n[nH]2)c(=O)[nH]1	-38.01%
COc1cccc(NC(=O)NCc2cnn(C)c2)c1	90.55%
CC1COc2ccccc2N1C(=O)c1ccc(=O)n(C)c1 (centres undefined)	-18.38%
CCOc1ccc(Cl)c(C(=O)N2CCN(c3cnccn3)CC2)n1	0.9998%
COC(=O)CCN1CCC(C(=O)c2cc(F)ccc2F)CC1	-15.76%
Cc1ocnc1C(=O)N1CCCN(Cc2cscn2)CC1	126.9%
Cn1ccnc1CN1CCC(Cc2ccccn2)CC1	101.7%
O=C(Cc1cc(-c2ccc3c(c2)OCCO3)on1)NCc1ccccn1	5.76%
O=C(c1cnco1)N1CCCC(Cc2cccc3ncccc23)C1 (centres undefined)	-11.15%
CC1(C(=O)N2CCOCC2)CN(Cc2cccnc2)CCO1 (centres undefined)	65.44%
NC(=O)C1CCN(CCc2ccc(NCc3cccnc3)cc2)CC1	-10.11%
CN(Cc1nc2ccccc2c(=O)[nH]1)C1CC(=O)N(C2CC2)C1=O (centres undefined)	-0.4558%
CN(C)CC1(O)CCCN(c2noc(-c3ccccc3)n2)CC1 (centres undefined)	-6.371%

SMILES	Percent Effect
O=C1CCCN1CC1CN(C(=O)N2CCOCC2)Cc2nccn2C1 (centres undefined)	4.749%
CC(C)c1nc(C2CCCN2Cc2ccon2)no1 (centres undefined)	78.63%
Cc1nn(C)c2nc(O)cc(C(F)(F)C(F)(F)F)c12	1.264%
CCC(=O)N1C[C@@H]2CCN(c3cnccn3)C[C@@H]2C1.O=C(O)C(F)(F)F	109.3%
O=C(O)C(F)(F)F.O=C([C@H]1C[C@H]2OCC[C@H]2N(Cc2ccco2)C1)N1CCCO1	11.53%
CC(C)c1noc(CCCC(=O)NCCOc2ccccc2)n1	-1.504%
COC(=O)c1cc(CN2CCC(c3noc(C)n3)CC2)c(C)s1	83.77%
O=C(CC1CCCO1)NCc1ccccc1Cn1cncn1 (centres undefined)	0.9316%
CC(=O)NC[C@@]1(COc2cnccn2)C[C@@H](O)[C@@H](O)C1.Cl	-2.09%
N#Cc1cccc(N2CCC(CO)(CCc3ccccc3)CC2)n1	-13.62%
CCC(CC)c1cc(CNC(=O)N2CCC(n3cncn3)CC2)on1	-7.222%
Cn1cc(C2(C)CN(C(=O)COc3ccccc3F)CCO2)cn1 (centres undefined)	-6.052%
Cc1csc2ncc(-c3ccnc(N4CCCN(C)CC4)n3)c(=O)n12	84.49%
CN(Cc1n[nH]c2c1CCCCC2)C(=O)c1cc(-c2cccn2C)n[nH]1	105.6%
COc1cnc(N2CC(N3CCOCC3)C2)nc1-c1ccnn1C	-5.867%
Cn1cc(S(=O)(=O)N2CCCC2Cn2ccnc2)cc1C(N)=O (centres undefined)	-5.902%
CSCCCN1CCC(c2nnc(Cn3ccnc3)n2C2CC2)CC1	14.62%
Cc1ccc(CN2CC[C@H]3[C@H]2CC(=O)N3c2ccsc2)o1.O=C(O)C(F)(F)F	12.94%
O=C(C1=CCCC1)N1CCC[C@]2(C[C@@H](OCc3ccncc3)CO2)C1.O=C(O)C(F)(F)F	-18.3%
Cc1ccccc1NC(=O)c1cncc(C2CCNCC2)n1.Cl	126.6%
CCNc1ncc(C)c(-c2cnn(C)c2)n1	108.7%
O=C(C1CC1)N1CCc2[nH]cnc2C12CCN(C1CCOCC1)CC2	-3.543%
CCOc1ncccc1Cn1cc(-c2ccc(CO)o2)nn1	-3.735%
Cc1nn(C)c(C)c1C1CCCN1CC(=O)NCc1ccccn1 (centres undefined)	103.7%
O=C(COc1cccc(Br)c1)N1CCN(c2nccs2)CC1	20.8%

SMILES	Percent Effect
O=C(NCCN1CCCCC1)c1cccc(Cl)c1Cl	-2.651%
CCN(c1ccc(C(=O)NCc2cc[nH]n2)cc1)C(C)C	-0.1162%
COC(=O)CCN1CCCC1c1cccc2c1OCCO2 (centres undefined)	6.335%
COc1cc2c(cc1OC)S(=O)(=O)N(Cc1ccc(C)cc1)C2=O	-15.41%
COC(=O)CC1CCCCN1CC(=O)Nc1ccc(F)cc1Cl (centres undefined)	107.7%
Cc1cc(C)c2ncn(CCOCCO)c(=O)c2c1	-8.527%
Cc1nn(C)cc1Cn1cc(Cl)c(N)n1	-32.62%
CC(C)NC(=O)c1cnc(Sc2nccn2C)c(Cl)c1	7.154%
N#Cc1ccc(N2CCC(c3nc(C(F)(F)F)c[nH]3)CC2)nc1	-13.67%
O=C(O)C(F)(F)F.O=C(O)C(F)(F)F.O=C(c1ccc[nH]1)N1CCc2c(COCc3ccncc3)cncc2C1	-6.376%
Cn1ccc(C(=O)N2CCOC(c3ccc(C(N)=O)cn3)C2)n1 (centres undefined)	91.81%
COCCCS(=O)(=O)N1CCN(c2cccc(O)c2)CC1	-6.016%
CN(C)CC1(O)CCCN(C(=O)c2cnc(-c3ccccn3)nc2)C1 (centres undefined)	7.408%
NCC(=O)N1CCCC(O)(CN2CCN(c3ccccc3)CC2)CC1 (centres undefined)	149.6%
CCn1cnnc1CNC(=O)N1CCC(Cc2cccnc2)CC1	3.678%
Cc1ccc(C(=O)NCCC2CCN(C)CC2)cc1N(C)S(C)(=O)=O	-13.52%
Cc1nc(-c2ccc(C(=O)O)cc2)cc(C2CCCN(C(C)C)C2)n1 (centres undefined)	96.58%
CN1CCN(S(=O)(=O)c2ncn(C)c2Cl)CC1	8.331%
CC(OCC1CC1)C(=O)N1CCCN(Cc2nccn2C)CC1 (centres undefined)	15.71%
CCC1CN(C(=O)c2ccc(=O)[nH]n2)CCC(=O)N1Cc1ccccc1 (centres undefined)	3.625%
CCOc1cccc2c1OCC(C(=O)NS(=O)(=O)c1cncc(Br)c1)=C2	125.8%
Cc1ncccc1CNCC1CCN(CC(O)c2ccccc2)CC1 (centres undefined)	6.479%
CN1CCCC1c1ccc(C(=O)N2CCc3ccccc3C2)s1 (centres undefined)	10.54%
CC1CCN(CC(O)CN2CCn3c(nnc3C3CC3)C2)CC1 (centres undefined)	-2.379%
